Screens as filed in PubChem BioAssay.
PriA SSB inh: blocks PriA binding to SSB C-terminal tail; inhibition, % at 33 µM; AlphaScreen SSBct-PriA binding, biotinylated peptide; actives 0.6% (n = 430,000); in the data active = inhibition mostly above about 37%, no sharp cut-off; inactive = mostly below about 20%
SARS 3CLpro inh: SARS-CoV 3CLpro protease inhibition | P0C6X7 | recombinant SARS-CoV 3CLpro, quenched FRET peptide cleavage | inhibition, % at 6 µM | actives 0.14% (n = 290,000) | AID 1706; in the data active = inhibition above about 12%
Mtb hypoxia rep: inhibitors of hypoxia-regulated fluorescent reporter in Mycobacterium tuberculosis | M. tuberculosis hypoxia-regulated fluorescent reporter, fluorescence | fluorescence inhibition, % (concentration not given with the values) | actives 0.1% (n = 300,000); in the data active = fluorescence inhibition mostly above about 23%, no sharp cut-off; inactive = mostly below about 17%
VHR inh abs: blocks human VHR1 dual specificity phosphatase; P51452; recombinant VHR phosphatase, pNPP absorbance; inhibition, % at 13.3 µM; actives 0.52% (n = 290,000); AID 1654; in the data active = inhibition above about 50%
Target sequence (P51452 whole entry, looked up): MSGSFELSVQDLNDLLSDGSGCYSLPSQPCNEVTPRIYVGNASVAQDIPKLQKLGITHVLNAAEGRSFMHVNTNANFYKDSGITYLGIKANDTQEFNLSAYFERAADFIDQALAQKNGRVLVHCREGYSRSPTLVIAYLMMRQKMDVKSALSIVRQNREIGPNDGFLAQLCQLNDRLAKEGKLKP
CCHFV vOTU inh: CCHFV vOTU protease inhibition; actives 0.55% (n = 370,000); inhibition, % at 11.5 µM; AID 651958; Pep-AMC fluorescence; in the data active = inhibition above about 30%
Numbers stand for hits; - = inactive; . = not tested or not shown; ! = repeats disagree. Compounds with a hit are over-represented: about 1.3% of the library has one in this group of screens.

SMILES | PriA SSB inh | SARS 3CLpro inh | Mtb hypoxia rep | VHR inh abs | CCHFV vOTU inh
CC(C)(C)OC(=O)N1CCC(c2c(C(=O)N3CCN(C(=O)c4ccco4)CC3)cnn2-c2cccc(Cl)c2)CC1 | - | - | - | 58 | -
O=C(Nc1nnc(Cc2cccs2)o1)c1ccc2ncsc2c1 | 71 | . | . | . | .
COc1ccc(OC)c2sc(N(CCCn3ccnc3)C(=O)c3ccco3)nc12 | 59 | . | . | . | .
COc1ccc2nc(N(CCN(C)C)C(=O)c3ccc(C(=O)c4ccccc4)cc3)sc2c1 | 50 | - | - | - | -
Cc1ccc(NC(=O)C2C3CCCCC32)cc1[N+](=O)[O-] (stereo not given) | 40.6 | - | - | - | -
COc1cccc(NC(=O)CNC(=O)N2CC(=O)Nc3ccccc32)c1 | - | - | - | 57 | -
Cc1nn2c(NCCCn3ccnc3)cc(C(C)(C)C)nc2c1-c1ccc(Cl)cc1 | - | . | . | . | .
CCOC(=O)Nc1ccc2c(c1)N(C(=O)c1cccs1)CCC2 | - | . | . | . | .
CCCn1c(O)c(N=NC(=O)CNC(=O)/C=C/c2ccc(OC)cc2)c2ccccc21 | - | - | - | - | -
COc1ccc(C(=O)NCCNC(=O)c2cnccn2)cc1OC | - | - | - | 52 | -
CCC1CCCCN1CCCNC(=O)c1ccc2c(c1)NC(=O)CS2 (stereo not given) | - | - | - | 56 | -
CN(CCCCCCN(C)Cc1ccccc1O)Cc1ccccc1O | - | - | - | 52 | -
C=CC(=O)N1c2ccccc2Sc2ccc(NC(=O)OCC)cc21 | - | - | - | . | -
CCC(C(=O)N1CCN(c2ccc(-c3ccccn3)nn2)CC1)c1ccccc1 (stereo not given) | 80 | . | . | . | .
COc1ccc(C(=O)NCC2(Sc3ccccc3)CCOCC2)cc1F | - | . | . | . | .
Cc1nn(-c2ccccc2)c(N)c1N=Nc1ccccc1 | - | - | - | - | -
Cc1ccc(Cl)cc1NC(=O)CCNC(=O)N1CC(=O)Nc2ccccc21 | - | - | - | - | -
COc1ccc(C(NC(=O)CC(C)C)c2c(O)ccc3ccccc23)cc1 (stereo not given) | - | - | - | - | -
CCOc1ccc(-n2nnnc2SCC(=O)Nc2cccc(C(C)=O)c2)cc1 | - | . | . | . | .
O=C(Nc1ccc(-c2ccc3nnc(-c4ccccn4)n3n2)cc1)c1cccc(F)c1 | 40 | . | . | . | .
COc1ccc(CC(=O)NCc2nccc(N(C)C)n2)cc1 | - | . | . | . | .
CN(CCCNC(=O)C1CCC(CNS(=O)(=O)c2ccccc2)CC1)Cc1ccccc1 (stereo not given) | - | - | - | 56 | -
CCn1ccnc1CNCc1cn(-c2cc(C)ccc2C)nc1-c1ccccc1 | 87 | - | - | - | -
CCOC(=O)N1CCC(NC(=O)c2cc(COc3ccc(F)cc3Cl)on2)CC1 | - | - | - | - | -
O=C(NCCN1CCn2cc(OCc3ccc(F)cc3)c(=O)cc2C1=O)c1ccncc1 | - | . | . | . | .
SMILES | PriA SSB inh | SARS 3CLpro inh | Mtb hypoxia rep | VHR inh abs | CCHFV vOTU inh
COc1ccc(C[C@](C)(O)CNC(=O)CCc2ccc(C(F)(F)F)cc2)cc1 | - | . | . | . | .
Cc1ccc(N2CC(C(=O)NC3CCC(C)CC3)CC2=O)cc1 (stereo not given) | - | - | - | - | -
COc1ccccc1N1CCN(C(c2cccs2)C(C)NC(=O)c2cccc(C)c2)CC1 (stereo not given) | - | . | . | . | .
CCc1nnc(NC(=O)CSc2nc3c([nH]c4ccccc43)c(=O)n2-c2cccc(OC)c2)s1 | - | . | . | . | .
Cc1ccc2nc(N(CCCn3ccnc3)C(=O)C3COc4ccccc4O3)sc2c1 (stereo not given) | 35 | . | . | . | .
CC(C(=O)Nc1nc(-c2ccccn2)cs1)N1NC2=CCCC2=CC1=O (stereo not given) | 95 | . | . | . | .
O=C(O)CCC(=O)NCCn1c(-c2ccccc2)csc1=Nc1ccccc1 | - | - | - | - | -
COC(=O)c1sc(NC(=O)CSc2nc3ccccc3c(=O)n2-c2ccccc2)c(C(=O)OC)c1C | - | . | . | . | .
Cc1c(N=Nc2c(O)[nH]c(=S)[nH]c2=O)c(=O)n(-c2ccccc2)n1C | 53 | - | - | - | -
CCCC(O)=C1C(=O)CCCC1=NCCc1c(C)[nH]c2ccc(C)cc12 | - | . | . | . | .
COc1cc(CNc2ccc3[nH]c(=O)[nH]c3c2)ccc1OCc1ccc(F)cc1 | - | - | - | - | -
COc1ccc(-n2c(=O)[nH]cc(C(=O)Nc3ccc(S(N)(=O)=O)cc3)c2=O)cc1OC | - | . | . | . | .
CCc1ccc(N(C(=O)CNC(=O)c2ccco2)C(C(=O)NCC2CCCO2)c2ccccc2)cc1 (stereo not given) | - | - | - | - | -
NC(=O)CCCn1c(C(=O)c2ccc(Cl)cc2)c2ccc([N+](=O)[O-])cc2[n+]1[O-] | - | . | 40 | . | -
CCc1cccc(C)c1N(C(=O)Cn1c(CN2CCOCC2)nc2ccccc21)C(C)COC (stereo not given) | - | . | . | . | .
COc1cc(OC)c(NC2=CC(=O)C(=O)c3ccccc32)cc1Cl | - | - | . | - | -
Oc1cccc(/C=N/NC(=S)NCCN2CCOCC2)c1O | . | - | . | - | -
Cc1ccc(C(N)=NOC(=O)N2c3ccccc3Sc3ccccc32)cc1 | 57 | . | . | . | .
Cc1ccc(NCN2C(=O)c3ccncc3C2=O)cc1C | - | . | . | . | .
O=C(CCSc1ccccc1)NCCn1nc(-n2cncn2)ccc1=O | - | . | . | . | .
CCc1ccc(C(=O)Nc2nc(-c3ccccn3)cs2)cc1 | 85 | . | . | . | .
COc1ccc(N2CC(C(=O)N[C@@H](CC(C)C)C(=O)NC3CCCCC3)CC2=O)cc1 (stereo not given in full) | - | - | - | 55.5 | -
COc1cc(C(=O)NCC(c2cccs2)N(C)C)c([N+](=O)[O-])cc1OC (stereo not given) | - | . | . | . | .
Cc1csc(CN(C)C(=O)C2CCC(=O)N(CCN(C)C)C2)n1 (stereo not given) | - | - | - | 60 | -
CSc1ccccc1C(=O)Nc1nc(-c2ccccn2)cs1 | 106 | . | . | . | .
SMILES | PriA SSB inh | SARS 3CLpro inh | Mtb hypoxia rep | VHR inh abs | CCHFV vOTU inh
CCCCCCC(=O)Nc1nc(C)c(-c2csc(Nc3cc(OC)ccc3OC)n2)s1 | - | - | - | - | -
COc1ccc(-c2csc(CN3CCN(C(=O)c4ccccc4SC)CC3)n2)cc1 | - | . | . | . | .
Cn1c(O)c(N=NC(=O)CNC(=O)c2ccccc2)c2ccccc21 | - | - | - | 53 | -
CCN(CC)c1ccc(NC(=O)CN(C)Cc2cccs2)cc1 | - | - | - | 53 | -
O=C(NCc1cccnc1)C(=O)NC[C@@H](c1cccs1)N1CCc2ccccc21 | - | . | . | . | .
COc1ccc(Br)cc1CNc1ccc2[nH]c(=O)[nH]c2c1 | 39 | - | - | - | -
Cc1ccccc1SCC(=O)NNC(=O)c1ccncc1 | - | . | - | . | -
Cc1ccc(C)c(Nc2ccc3nonc3c2[N+](=O)[O-])c1 | - | - | - | - | -
CCc1cccc2sc(N(CCCn3ccnc3)C(=O)c3cccc(OC)c3OC)nc12 | 42 | . | . | . | .
Cc1ccc2ccc3cccnc3c2n1 | 50 | - | . | . | -
CCOc1cc(C(=O)NCc2ccc(C)cc2)ccc1OCC(=O)N1CCOCC1 | - | - | - | 51 | -
CC(C)C(=O)Nc1nnc(CCN2CCOCC2)s1 | - | - | - | 51 | -
Cc1nn(C2CCS(=O)(=O)C2)c(C)c1S(=O)(=O)Nc1ccccc1Cl (stereo not given) | - | . | . | . | .
O=C(Nc1nc(-c2ccccn2)cs1)c1cc(S(=O)(=O)N2CCOCC2)c(Cl)cc1Cl | 76 | . | . | . | .
Cc1ccc2oc(C(=O)N(Cc3ccc(N(C)C)cc3)C3CCS(=O)(=O)C3)c(C)c2c1 (stereo not given) | 43 | - | - | - | -
CCCCN1C(=O)C(NC(C)=O)c2cc(Br)ccc21 (stereo not given) | - | - | . | - | -
Nc1nc(-c2cccc(-c3csc(N)n3)n2)cs1 | 114 | . | . | . | .
COc1ccccc1NC(=O)CSc1nnc(-c2cccc(C)c2)n1Cc1ccco1 | 59 | . | . | . | .
CCSc1ccc(C(=O)Nc2nccs2)cc1 | 64 | . | . | . | .
